Screening data deposited in PubChem by several laboratories.
In the library only some 9.6% were active in any assay of this set; here they are far more common.
HCT116 PTEN-null: growth suppression of PTEN-null HCT116, primary screen, cell-based, CellTiter-Glo; 140,000 compounds, 1.2% hits; HCT116 PTEN-null viability, 60 h; hits give low values; AID 827, 2007; viability, % at 10 µM;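 active = viability at or below a set limit, 4 SD under the median of all tested compounds, cut at about 3.7% in these data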;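 note: PTEN knockout HCT116 line with beta catenin targeted HCT116 as companion control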
bCat KO growth: primary screen for growth suppressors in beta-catenin knockout HCT116 cells (colon tumor, human); viability, % at 10 µM; HCT116 beta-catenin knockout viability, CellTiter-Glo, 60 h; hits give low values; 140,000 compounds, 1.5% hits;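 active = viability at or under a set limit, the compound median less 4 SD, cut at about 6% in these data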
L major viab: Leishmania major promastigote growth inhibition, primary screen. Leishmania major promastigotes, resazurin fluorescence viability. inhibition, % at 10 µM. 200,000 compounds, 9% hits; in the data active = inhibition above about 50%;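 note: promastigotes grown with compound for 44 hours at 28 °C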
Ins promoter up: insulin promoter activators in MIN6 cells, imaging, high-content screening, mouse beta cells; MIN6 insulin promoter-GFP reporter; hits give high values; z-score at 5 µM; 190,000 compounds, 0.3% hits; AID 1625, 2009;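 active = z-score above 3 at 5 µM with at least 500 cells counted in the well; inconclusive = wells under 500 cells, flagged as cytotoxic or low count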
Autophagy HCS: autophagy modulators in MEF cells, primary screen, imaging, high-content, MEF GFP-LC3 | MEF GFP-LC3 puncta imaging; test concentration mostly 10 µM | calls only at 10 µM (by protocol) | 190,000 compounds, 0.98% hits | AID 463193, 2010;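 active = percentage of spot-positive cells more than 3 SD above its plate mean, without a fluorescence outlier flag or 80% toxicity; inconclusive = no clear call, values can overlap the other calls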
INS promoter inh: inhibitors of insulin promoter-driven GFP, primary screen, imaging, TRM-6 cells (human fetal islet line), eGFP reporter, cell count; reporter expression induced with tamoxifen; inhibition, % at 2 µM; 130,000 compounds, 0.9% hits; AID 1273, 2008;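 active = inhibition above the mean plus 3 SD, with well images judged a real hit on visual review, cut at about 60% in these data, passing the limit was not always enough; inconclusive = inhibition over the cutoff but images rejected on review; inactive = inhibition not above the cutoff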
Of the large screens only hits and unclear results are named; the others gave an inactive call.

O=S(=O)(c1ccc2ccccc2c1)N1CCN(C(=S)Nc2ccc(F)c(Cl)c2)CC1	L major viab 90
CCCCCn1c(=O)c(-c2nc3ccccc3[nH]2)c(O)c2ccccc21	L major viab 56.5 (no result: HCT116 PTEN-null, bCat KO growth, INS promoter inh)
Cc1cc(NC(=S)N(CCCN2CCN(C)CC2)Cc2ccco2)ccc1Cl	Autophagy HCS active (no result: HCT116 PTEN-null, bCat KO growth, INS promoter inh)
CC(=O)c1ccc(OCCCC(=O)Nc2ccc(C)c(S(=O)(=O)N(C)C)c2)cc1	L major viab 60.7
O=[N+]([O-])c1ccc(O)c(/C=N/Nc2nc3ccccc3[nH]2)c1	bCat KO growth 4.2, L major viab 100
Cc1ccc(C2/C(=C(/O)c3cnn(-c4ccccc4)c3C)C(=O)C(=O)N2CCCN2CCOCC2)o1 (centres undefined)	none (no result: HCT116 PTEN-null, bCat KO growth, L major viab, Autophagy HCS, INS promoter inh)
COCCN(CCOC)Cc1cc(=O)oc2cc3c(cc12)CCC3	Ins promoter up 3.1
COc1ccc(S(=O)(=O)N2CCCN(CC(=O)Nc3ccc(OC)c(Cl)c3)CC2)cc1	none (no result: Ins promoter up)
Cc1ccc(Cn2cnc3ccccc32)cc1	L major viab 78
O=C(CCc1nc2ccccc2c(=O)[nH]1)Nc1ccc(F)cc1	none
CCC(C)(C)NC(=O)C(c1cccn1C)N(C(=O)Cn1nnc2ccccc21)c1ccc(OC)cc1 (centres undefined)	none
CCOc1cc(CNCc2cccs2)ccc1OCC(=O)NC(C)(C)C	none (no result: INS promoter inh)
CN(CCCN1CCOCC1)Cc1nc(-c2ccccc2)no1	L major viab 78 (no result: HCT116 PTEN-null, bCat KO growth, Ins promoter up)
Cc1ccc(-c2cc(C(=O)NCC3CCCO3)no2)cc1 (centres undefined)	none
COC(=O)CSc1ncccc1-c1nc2ccccc2[nH]1	none (no result: Ins promoter up)
COc1ccc(C(=O)N(CC2CCCO2)C(C(=O)NC2CCCC2)c2ccc(Cl)cc2)cc1OC (centres undefined)	none
O=C(Cc1ccccc1)N/N=C/c1ccc([N+](=O)[O-])s1	HCT116 PTEN-null 1.0, bCat KO growth 1.4, L major viab 100.6 (no result: INS promoter inh)
COC(=O)c1cnn2c(C(F)(F)F)cc(-c3ccc(F)cc3)nc12	Ins promoter up 4.2 (no result: INS promoter inh)
CC1CCC/C(=N/Nc2nc3ccccc3s2)C1 (centres undefined)	L major viab 52 (no result: HCT116 PTEN-null, bCat KO growth, INS promoter inh)
Nc1nnc(SCC(=O)OCC(=O)Nc2ccc(Br)cc2F)s1	none (no result: HCT116 PTEN-null, bCat KO growth)
COc1ccc(N2CCN(C(=O)CN(c3ccccc3)S(=O)(=O)c3ccc(OC)cc3)CC2)cc1	none
COc1ccc(/C=N/NC(=O)c2sc3nc(C)cc(C)c3c2N)cc1	none (no result: HCT116 PTEN-null, bCat KO growth, L major viab, Autophagy HCS, INS promoter inh)
CCOc1cc(/C=N/NC(=O)C(=O)NCCCOC(C)C)cc(Br)c1O	L major viab 70
COC(=O)c1ccc(CSc2ncnc3c2sc2nc(N4CCOCC4)c4c(c23)CCCC4)o1	none (no result: HCT116 PTEN-null, bCat KO growth, Ins promoter up)
Cc1cccc(CCNC(=O)CCNC(=O)Cn2ccc3ccccc3c2=O)c1	none
Cc1nc(/N=C(\N)NC(=O)c2ccccc2)nc2ccccc12	none
CCOc1ccc(N2C(=O)CS/C2=N/NC(=O)COc2ccc3ccccc3c2)cc1	L major viab 99 (no result: Ins promoter up)
O=C(c1ccc(Cn2c(=S)[nH]c3ccccc3c2=O)cc1)N1CCN(c2ccccn2)CC1	L major viab 100 (no result: HCT116 PTEN-null, bCat KO growth)
CCC1(C(=O)c2ccccc2)C(c2ccc([N+](=O)[O-])cc2)C1(C(=O)OC)C(=O)OC (centres undefined)	none (no result: INS promoter inh)
CN(C)S(=O)(=O)c1cccc2nsnc12	none
Cc1ccccc1OCC(=O)NC(Cc1c[nH]c2ccccc12)C(=O)O (centres undefined)	none (no result: HCT116 PTEN-null, bCat KO growth, INS promoter inh)
O=C(Nc1ccc(S(=O)(=O)N2CCN(Cc3ccccc3)CC2)cc1)c1cnccn1	none (no result: Ins promoter up)
COc1ccc(/C=C/C(=O)NCCc2ccc(S(N)(=O)=O)cc2)cc1	L major viab 62
COc1cccc(OCCCN2CCCCC2)c1	L major viab 96
NC(=O)Nn1c(CCC(=O)O)ccc1-c1ccc(F)cc1	none (no result: Ins promoter up)
CCn1cc(C(=O)OCc2cccc(Br)c2)c(=O)c2ccc(C)nc21	none
COc1ccc2nc3ccccc3nc2c1NC(=O)c1ccc(Cl)cc1Cl	Autophagy HCS active
CC(C)c1nc(SCC(=O)N2CCCc3ccccc32)c2c(=O)n(C)c(=O)n(C)c2n1	L major viab 51 (no result: INS promoter inh)
Cc1cc(C)c2nc(NNC(=O)c3ccc(S(=O)(=O)N4CCc5ccccc5C4)cc3)sc2c1	bCat KO growth 4.0, L major viab 99
COC(=O)c1cc(NC(=O)c2nccnc2C(=O)O)cc(C(=O)OC)c1	none (no result: Autophagy HCS, INS promoter inh)
O=C(CCCCn1c(=O)c2ccccc2n(Cc2ccccc2F)c1=O)NC1CCN(Cc2ccccc2)CC1	L major viab 72 (no result: HCT116 PTEN-null, bCat KO growth)
